# Results reported in PubChem BioAssay (Tox21).
# Inconclusive results are not listed. Activity calls are given as the source filed them. The call rests on the fitted dose curve.
# Assay: qHTS assay to identify small molecule antagonists of the sonic hedgehog signaling (Shh) pathway (AID 1259369); further: nearly all actives have a fitted effect of over 45% in size
# Settings: NIH/3T3 Gli1-Luc reporter, Shh antagonist, luminescence 24 h; series mostly up to 92.4 µM; activity change, negative = inhibition: at the top concentration
# Description: U.S. Tox21 Program National Center for Advancing Translational Sciences [NCATS] NIH Chemical Genomics Center [NCGC] U.S. Environmental Protection Agency [EPA] National Institutes of Environmental Health Sciences [NIEHS] National Toxicology Program [NTP] U.S. Food and Drug Administration [FDA] Tox21 Assay Overview: The sonic hedgehog (Shh) pathway is essential for normal embryonic development. Dysregulation of the Shh pathway can cause severe developmental defects in organs. Therefore chemicals that interfere with the pathway are potential developmental toxicants. A cell line designated 3T3Gli1-Luc (DMB/OARSA/CFSAN/FDA, Laurel, MD), a NIH/3T3 derived clone containing stably integrated Gli1-Luc reporter is used to detect chemical interference of the Shh pathway, by changes in the expression of the firefly Luc gene under the control of the Gli1 transcriptional response element. This cell line was used to screen Tox21 libraries for identifying and prioritizing the potential developmental toxicants that interfere Shh pathway. Conditioned medium-stimulated mode was used to screen for chemicals inhibiting Shh signaling.
# Tox21 Assay Protocol Summary: 3T3 Gli1-Luc cells were dispensed at 2,000 per well in 5uL of culture medium into white solid bottom 1536-well plates (Greiner Bio-One, Monroe, NC) using a Multidrop Combi (Thermo Scientific, Waltham, MA) dispenser. The assay plates were incubated at 37 C and 5% CO2 for 4hr, and then 23nL of compounds dissolved in DMSO and positive control were transferred using a Pintool station (Wako, San Diego, CA). The compound transfer was followed by the addition of 1ul conditioned medium or assay buffer using two separate tips of Flying Reagent Dispenser (FRD, Aurora Discovery, San Diego, CA). The assay plates were incubated at 37C and 5% CO2 for 24hr. For luciferase read, 4uL of Amplite Luciferase reporter gene assay reagent (AAT Bioquest, Inc. Sunnyvale, CA) was added to each well of the assay plates using FRD and incubated at room temperature for 30min. The luminescence signal was measured using a ViewLux plate reader (Perkin Elmer, Shelton, CT).
# On the % scale 0 is the no-effect control and ±100 the full control effect; potency means the concentration at half of the fitted maximal effect.
SMILES,Potency,"activity change, negative = inhibition"
c1csc(SSc2cccs2)c1,13.7 µM (active),–
C=Cc1ccc(S(=O)(=O)O)cc1,61.1 µM (active),–
CCCCCCCCOc1ccc(C(=O)O)cc1,–,-18.8% (inactive)
Cc1cc2c(OCC(CNC(C)(C)C)OC(=O)c3ccccc3)cccc2[nH]1 (stereo not given),8.41 µM (active),–
O=C(O)CCc1nc(-c2ccccc2)c(-c2ccccc2)o1,–,-2.11% [at 42.5 µM] (inactive)
O=C(O)CCC(=O)C(=O)O,–,0% (inactive)
N#[N+]c1ccc2c(S(=O)(=O)[O-])cccc2c1O,–,6.41% (inactive)
Oc1cccc(Nc2ccccc2)c1,–,0% (inactive)
CC(=O)Oc1ccc([N+](=O)[O-])cc1CCl,–,-13.2% (inactive)
CN1C(=O)OC(C)(C)C1=O,–,32.9% (inactive)
CC(=O)OCC[N+](C)(C)C,–,13.5% [at 42.5 µM] (inactive)
CC[N+](CC)(CCNC(=O)C(=O)NCC[N+](CC)(CC)Cc1ccccc1Cl)Cc1ccccc1Cl,–,0.718% [at 42.5 µM] (inactive)
C[C@@H](O[C@H]1OCCN(Cc2n[nH]c(=O)[nH]2)[C@H]1c1ccc(F)cc1)c1cc(C(F)(F)F)cc(C(F)(F)F)c1,13.3 µM (active),–
C=CCc1ccccc1OCC(O)CNC(C)C (stereo not given),–,-22.2% [at 42.5 µM] (inactive)
CN1C(C(=O)Nc2ccccn2)=C(O)c2sccc2S1(=O)=O,–,9.87% [at 42.5 µM] (inactive)
CCC(C)COC(=O)CC(C)C (stereo not given),–,-1.66% (inactive)
Nc1ncnc2c1ncn2[C@H]1CC[C@@H](CO)O1,–,3.7% (inactive)
O=C1Cc2cc(Cl)ccc2N1,–,-10.9% [at 42.5 µM] (inactive)
CN(C)CCN1C(=O)c2ccccc2N(C)c2ccccc21,–,-11% [at 42.5 µM] (inactive)
OC1(c2ccccc2)CCNCC1,–,17.4% [at 42.5 µM] (inactive)

SMILES,Potency,"activity change, negative = inhibition"
CCCCCCCCCCCCCCN(CCO)CCO,19.3 µM (active),–
Cc1cscn1,–,-0.323% (inactive)
CCOC(=O)[C@H](CCc1ccccc1)N[C@@H](C)C(=O)N(CC(=O)O)C1Cc2ccccc2C1,–,-1.74% [at 42.5 µM] (inactive)
O=C(OC(=O)c1ccccc1)c1ccccc1,–,3.72% (inactive)
O=C=Nc1cccc(C(F)(F)F)c1,–,-13.3% (inactive)
COC(=O)c1nc(Cl)c(Cl)nc1N,0.75 µM (active),–
Oc1ccc(Cl)c2cccnc12,0.596 µM (active),–
O=c1cc(-c2ccccc2)oc2cc(O)cc(O)c12,61.1 µM (active),–
CC(=O)c1cc2ccccc2s1,–,1.9% [at 42.5 µM] (inactive)
CN1CCCC(n2nc(Cc3ccc(Cl)cc3)c3ccccc3c2=O)CC1 (stereo not given),2.66 µM (active),–
FC(F)(F)c1ccccc1Cl,–,19% (inactive)
CC(=O)c1ccc([N+](=O)[O-])cc1,–,19.7% (inactive)
CCC=CC#N,–,0.0972% (inactive)
Cc1cc(C)c(N)cc1C,–,16.3% (inactive)
Cc1cc(O)c(C)c(C)c1O,–,13.4% [at 42.5 µM] (inactive)
C=CC(=O)OCC1CC2CC1C1CCC(COC(=O)C=C)C21 (stereo not given),19.3 µM (active),–
CO[C@]1(NC(=O)CSC(F)F)C(=O)N2C(C(=O)O)=C(CSc3nnnn3CCO)CO[C@H]21,–,4.53% [at 42.5 µM] (inactive)
O=c1[nH]c2ccc(Cl)cc2o1,–,-2.99% (inactive)
CC(=O)N/N=C/c1ccc([N+](=O)[O-])o1,26.6 µM (active),–
OC(CCN1CCCC1)(c1ccccc1)C1CCCCC1 (stereo not given),8.41 µM (active),–
